# In PubChem BioAssay (NCI):
# This is part of a sample that, as a whole, favours compounds with a hit. Of some 79,000 tested, about 15% had one in any assay. Values without a mark were called inactive. Activity calls are given as the source filed them. No stated cut-off is given here; in the data, active means growth inhibition above about 70%; inactive means the rest.
# Assay: NCI Yeast Anticancer Drug Screen. Data for the rad50 strain (AID 155);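 further: 0% = growth of vehicle-only cultures of the same strain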
# Conditions: S. cerevisiae rad50 strain growth inhibition, hits give high values
# Protocol: Growth inhibition of yeast strains with defined genetic alterations is measured as a screen for potential anti-cancer activity. Selected strains with alterations in DNA damage repair or cell cycle control were exposed to compounds and growth inhibition was measured relative to vehicle treated controls. The strain used in this assay is rad50
# [1] = at 5.0 µM (retest, dose inferred, filed as 0.5)
# [2] = at 50.0 µM (retest, dose inferred, filed as 5.0)
SMILES,growth inhibition (at 1.2 µM),growth inhibition (at 3.7 µM),growth inhibition [1],growth inhibition (at 11.0 µM),growth inhibition (at 33.0 µM),growth inhibition [2],growth inhibition (at 50.0 µM),growth inhibition (at 100.0 µM)
CC(C)CN(CC(C)C)C(=O)c1ccc(Cl)c(Cl)c1,-2%,4%,-10%,6%,85% (active),94% (active),94.7% (active),99% (active)
CCC(C)OC(=O)Nc1ccc(C)c(NC(=O)OC(C)CC)c1 (stereo not given),1%,1%,4%,2%,9%,76% (active),54%,96% (active)
Oc1[nH]c2ccccc2c1N=NC(=S)N1CCCCC1,5%,11%,11%,13%,97% (active),99% (active),75.5% (active),98% (active)
O=C(CSC(=S)N1CCCCC1)Nc1nc2c(s1)CCCC2,-11%,-2%,31%,-16%,26%,68%,74.3% (active),83% (active)
CC(=O)OC1CCC2(C)C(=CC(C3C=C4CC(OC(C)=O)CCC4(C)C4=C3C3CC5OC6(CCC(C)CO6)C(C)C5C3(C)CC4)C3=C2CCC2(C)C3CC3OC4(CCC(C)CO4)C(C)C32)C1 (stereo not given),0%,1%,-7%,2%,6%,45%,91.3% (active),64%
